Experimental data taken from ChEMBL document CHEMBL3988442, “University of Dundee, Small-Polar-MMV Screening Library” (2021).
For part of these data: Entries with a potency or affinity are not part of this list.

Columns and labels:
Design in all cases: scale not given: direction of the effect not stated beside the values
[1] = biological target: Protein translocase subunit SecA (Escherichia coli (strain K12)) (UniProt P10408); assay: Assay to Identify E. coli SecA ATPase Inhibitors; type: functional; settings: 30 µM
Protein translocase subunit SecA (Escherichia coli (strain K12)), sequence (P10408 whole entry): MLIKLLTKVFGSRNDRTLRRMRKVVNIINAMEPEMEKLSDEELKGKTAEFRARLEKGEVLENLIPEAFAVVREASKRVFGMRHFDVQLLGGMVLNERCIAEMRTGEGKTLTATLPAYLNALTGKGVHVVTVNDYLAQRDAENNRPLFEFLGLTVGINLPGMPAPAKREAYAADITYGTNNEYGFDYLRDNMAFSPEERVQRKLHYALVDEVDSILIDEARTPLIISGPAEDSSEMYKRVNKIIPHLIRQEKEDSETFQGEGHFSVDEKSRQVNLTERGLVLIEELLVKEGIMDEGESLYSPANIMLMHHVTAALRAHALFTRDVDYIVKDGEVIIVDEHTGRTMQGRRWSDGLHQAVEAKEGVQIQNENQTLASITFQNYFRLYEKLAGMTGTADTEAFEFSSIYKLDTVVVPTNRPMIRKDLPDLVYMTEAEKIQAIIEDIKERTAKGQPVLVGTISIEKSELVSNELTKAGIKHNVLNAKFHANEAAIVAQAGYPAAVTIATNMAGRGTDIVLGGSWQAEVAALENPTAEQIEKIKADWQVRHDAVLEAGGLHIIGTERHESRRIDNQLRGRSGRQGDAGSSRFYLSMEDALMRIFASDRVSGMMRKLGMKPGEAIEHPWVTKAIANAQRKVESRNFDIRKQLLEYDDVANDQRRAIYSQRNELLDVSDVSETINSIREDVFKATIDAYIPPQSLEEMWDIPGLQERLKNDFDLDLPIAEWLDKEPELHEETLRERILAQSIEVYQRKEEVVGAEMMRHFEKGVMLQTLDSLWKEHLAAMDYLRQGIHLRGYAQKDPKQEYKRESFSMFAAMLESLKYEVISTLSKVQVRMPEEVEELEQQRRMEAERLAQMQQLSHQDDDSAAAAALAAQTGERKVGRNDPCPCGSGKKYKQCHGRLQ

[2] = biological target: T1, Ubiquitin-activating enzyme e1, putative (Leishmania donovani (strain BPK282A1)) (UniProt E9BSI1); assay: Leishmania donovani Ubiquitin Activating Enzyme (LdE1); type: functional; settings: 30 µM
T1 sequence (whole entry): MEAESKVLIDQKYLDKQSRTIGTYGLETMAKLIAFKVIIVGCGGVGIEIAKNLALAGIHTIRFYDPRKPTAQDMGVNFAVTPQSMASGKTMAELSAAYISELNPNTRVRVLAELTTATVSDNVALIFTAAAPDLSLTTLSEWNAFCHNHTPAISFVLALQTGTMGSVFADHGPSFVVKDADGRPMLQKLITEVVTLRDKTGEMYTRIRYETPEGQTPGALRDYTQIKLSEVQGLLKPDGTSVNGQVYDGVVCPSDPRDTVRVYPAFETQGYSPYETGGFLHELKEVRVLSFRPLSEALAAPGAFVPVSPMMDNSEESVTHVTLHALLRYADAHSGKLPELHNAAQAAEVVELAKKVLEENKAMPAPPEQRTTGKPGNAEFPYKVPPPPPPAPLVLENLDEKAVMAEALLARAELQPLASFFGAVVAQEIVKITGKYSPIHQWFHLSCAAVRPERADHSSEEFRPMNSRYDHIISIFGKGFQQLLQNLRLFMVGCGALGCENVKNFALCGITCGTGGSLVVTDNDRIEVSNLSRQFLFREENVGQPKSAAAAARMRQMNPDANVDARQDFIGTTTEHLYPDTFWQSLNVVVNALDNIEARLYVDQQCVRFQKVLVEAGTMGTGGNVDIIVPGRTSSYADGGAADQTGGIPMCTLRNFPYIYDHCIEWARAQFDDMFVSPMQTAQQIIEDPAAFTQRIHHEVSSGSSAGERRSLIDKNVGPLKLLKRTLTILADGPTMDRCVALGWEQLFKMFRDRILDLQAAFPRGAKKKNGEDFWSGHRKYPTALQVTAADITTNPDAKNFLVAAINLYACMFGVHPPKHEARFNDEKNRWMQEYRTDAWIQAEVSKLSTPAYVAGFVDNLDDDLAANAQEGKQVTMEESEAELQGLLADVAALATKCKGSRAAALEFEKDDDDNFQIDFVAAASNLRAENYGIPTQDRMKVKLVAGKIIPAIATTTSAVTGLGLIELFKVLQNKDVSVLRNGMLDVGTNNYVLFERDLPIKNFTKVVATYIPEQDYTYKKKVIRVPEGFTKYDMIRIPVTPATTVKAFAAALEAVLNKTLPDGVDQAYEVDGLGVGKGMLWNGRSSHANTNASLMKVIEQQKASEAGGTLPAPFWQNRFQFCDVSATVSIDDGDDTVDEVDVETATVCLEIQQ

[3] = biological target: AMP-activated protein kinase, AMPK (Homo sapiens) (UniProt P54646+O43741+P54619+Q9UGJ0+Q9Y478+Q13131+Q9UGI9); assay: AMP-dependent Kinase enzyme assay. An in vitro enzyme assay that detects ADP turnover that is directly proportional to AMPK activity. This uses naive AMPK that is activated during the assay with MK-8722; type: functional; settings: 30 µM
[4] = biological target: Sialic acid-binding Ig-like lectin 9 (Homo sapiens) (UniProt Q9Y336); assay: Hs-Siglec9 ALPHAscreen SOP 20170721; settings: 10 µM
Sialic acid-binding Ig-like lectin 9 (Homo sapiens), sequence (Q9Y336 whole entry): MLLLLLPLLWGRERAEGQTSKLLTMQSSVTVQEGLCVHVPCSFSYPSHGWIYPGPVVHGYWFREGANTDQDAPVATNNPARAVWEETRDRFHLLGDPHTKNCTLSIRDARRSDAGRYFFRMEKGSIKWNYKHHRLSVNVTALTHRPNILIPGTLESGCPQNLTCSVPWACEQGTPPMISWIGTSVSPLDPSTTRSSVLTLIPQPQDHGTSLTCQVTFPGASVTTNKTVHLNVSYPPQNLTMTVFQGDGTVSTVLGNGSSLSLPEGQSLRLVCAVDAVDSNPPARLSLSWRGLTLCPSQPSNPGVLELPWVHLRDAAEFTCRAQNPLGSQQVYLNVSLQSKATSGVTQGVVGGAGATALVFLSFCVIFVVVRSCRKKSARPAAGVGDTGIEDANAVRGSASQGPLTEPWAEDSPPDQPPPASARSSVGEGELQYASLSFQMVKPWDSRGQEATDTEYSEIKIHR

Trypanosoma cruzi = assay: Trypanosoma cruzi phosphomannomutase and mannose-1-phosphate guanylyltransferase assay; type: functional; settings: 10 µM
[5] = biological target: T2, Arginase-2, mitochondrial (Homo sapiens) (UniProt P78540); assay: in vitro enzyme assay to detect the production of urea directly proportional to the activity of Arginase II; type: functional; settings: 33.3 µM; further: in the data most compounds retested in dose-response had high values
T2 sequence (whole entry): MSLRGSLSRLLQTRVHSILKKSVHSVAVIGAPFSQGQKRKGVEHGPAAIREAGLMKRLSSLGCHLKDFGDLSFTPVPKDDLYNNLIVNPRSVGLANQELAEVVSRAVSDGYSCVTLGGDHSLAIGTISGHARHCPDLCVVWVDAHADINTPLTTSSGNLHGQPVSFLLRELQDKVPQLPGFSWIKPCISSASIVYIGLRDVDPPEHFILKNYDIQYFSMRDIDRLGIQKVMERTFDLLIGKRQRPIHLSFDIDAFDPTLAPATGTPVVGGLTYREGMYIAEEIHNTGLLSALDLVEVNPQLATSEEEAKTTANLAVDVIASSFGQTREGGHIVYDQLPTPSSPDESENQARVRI

[6] = biological target: T3, Proteasome subunit beta (Trypanosoma cruzi) (UniProt O96673); assay: Trypanosoma cruzi proteasome chymotrypsin-like activity (TcProtChymo) assay.; further: in the data most compounds retested in dose-response had high values; type: functional; settings: 9.37 µM
T3 sequence (whole entry): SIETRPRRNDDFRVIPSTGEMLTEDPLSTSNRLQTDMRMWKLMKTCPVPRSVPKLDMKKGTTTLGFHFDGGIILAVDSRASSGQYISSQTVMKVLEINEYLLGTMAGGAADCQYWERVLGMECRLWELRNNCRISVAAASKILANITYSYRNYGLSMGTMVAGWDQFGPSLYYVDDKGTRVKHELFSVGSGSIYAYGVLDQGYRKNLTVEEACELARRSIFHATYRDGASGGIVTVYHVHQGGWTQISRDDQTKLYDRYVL

Homo sapiens = species on record: Homo sapiens; assay: To identify inhibition of the IFN signalling (Jak-Stat) pathway via expression of an eGFP reporter gene under the control of an IFN-stimulated response element (ISRE) containing MxA promoter.; type: functional; settings: 30 µM
[7] = biological target: T4, Tyrosyl-tRNA synthetase, putative (Trypanosoma cruzi (strain CL Brener)) (UniProt Q4DSP6); assay: Trypanosoma cruzi tyrosyl tRNA synthetase (TcYRS) _High Tyrosine SOP; type: functional; settings: 30 µM; further: in the data most compounds retested in dose-response had high values
T4 sequence (whole entry): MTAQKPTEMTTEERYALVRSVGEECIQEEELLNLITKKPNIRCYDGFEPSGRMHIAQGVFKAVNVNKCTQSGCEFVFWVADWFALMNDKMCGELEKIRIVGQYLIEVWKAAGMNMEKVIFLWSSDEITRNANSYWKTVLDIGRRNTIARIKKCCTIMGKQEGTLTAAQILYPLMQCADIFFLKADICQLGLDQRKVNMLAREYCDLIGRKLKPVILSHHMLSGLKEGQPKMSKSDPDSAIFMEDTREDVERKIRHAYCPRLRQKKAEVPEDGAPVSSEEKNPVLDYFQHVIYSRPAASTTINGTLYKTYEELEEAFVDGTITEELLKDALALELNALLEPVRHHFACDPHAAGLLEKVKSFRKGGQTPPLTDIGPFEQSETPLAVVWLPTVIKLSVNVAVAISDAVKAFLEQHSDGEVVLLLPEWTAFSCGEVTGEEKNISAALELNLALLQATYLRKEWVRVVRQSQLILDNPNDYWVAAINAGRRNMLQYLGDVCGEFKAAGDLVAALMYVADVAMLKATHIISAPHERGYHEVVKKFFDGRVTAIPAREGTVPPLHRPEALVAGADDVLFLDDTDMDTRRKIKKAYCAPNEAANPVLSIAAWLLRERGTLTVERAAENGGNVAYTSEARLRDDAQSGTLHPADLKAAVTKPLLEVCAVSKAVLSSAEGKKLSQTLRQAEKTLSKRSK

[8] = biological target: T4, Tyrosyl-tRNA synthetase, putative (Trypanosoma cruzi (strain CL Brener)); assay: Trypanosoma cruzi tyrosyl tRNA synthetase (TcYRS) SOP; type: functional; settings: 30 µM
[9] = biological target: Chromo domain-containing protein 1 (Saccharomyces cerevisiae (strain ATCC 204508 / S288c) (Baker's yeast)) (UniProt P32657); assay: ScCHD-1 Enzyme Inhibition Assay; type: functional; settings: 30 µM; further: in the data most compounds retested in dose-response had high values
Chromo domain-containing protein 1 (Saccharomyces cerevisiae (strain ATCC 204508 / S288c) (Baker's yeast)), sequence (P32657 whole entry, the tested form may be a part): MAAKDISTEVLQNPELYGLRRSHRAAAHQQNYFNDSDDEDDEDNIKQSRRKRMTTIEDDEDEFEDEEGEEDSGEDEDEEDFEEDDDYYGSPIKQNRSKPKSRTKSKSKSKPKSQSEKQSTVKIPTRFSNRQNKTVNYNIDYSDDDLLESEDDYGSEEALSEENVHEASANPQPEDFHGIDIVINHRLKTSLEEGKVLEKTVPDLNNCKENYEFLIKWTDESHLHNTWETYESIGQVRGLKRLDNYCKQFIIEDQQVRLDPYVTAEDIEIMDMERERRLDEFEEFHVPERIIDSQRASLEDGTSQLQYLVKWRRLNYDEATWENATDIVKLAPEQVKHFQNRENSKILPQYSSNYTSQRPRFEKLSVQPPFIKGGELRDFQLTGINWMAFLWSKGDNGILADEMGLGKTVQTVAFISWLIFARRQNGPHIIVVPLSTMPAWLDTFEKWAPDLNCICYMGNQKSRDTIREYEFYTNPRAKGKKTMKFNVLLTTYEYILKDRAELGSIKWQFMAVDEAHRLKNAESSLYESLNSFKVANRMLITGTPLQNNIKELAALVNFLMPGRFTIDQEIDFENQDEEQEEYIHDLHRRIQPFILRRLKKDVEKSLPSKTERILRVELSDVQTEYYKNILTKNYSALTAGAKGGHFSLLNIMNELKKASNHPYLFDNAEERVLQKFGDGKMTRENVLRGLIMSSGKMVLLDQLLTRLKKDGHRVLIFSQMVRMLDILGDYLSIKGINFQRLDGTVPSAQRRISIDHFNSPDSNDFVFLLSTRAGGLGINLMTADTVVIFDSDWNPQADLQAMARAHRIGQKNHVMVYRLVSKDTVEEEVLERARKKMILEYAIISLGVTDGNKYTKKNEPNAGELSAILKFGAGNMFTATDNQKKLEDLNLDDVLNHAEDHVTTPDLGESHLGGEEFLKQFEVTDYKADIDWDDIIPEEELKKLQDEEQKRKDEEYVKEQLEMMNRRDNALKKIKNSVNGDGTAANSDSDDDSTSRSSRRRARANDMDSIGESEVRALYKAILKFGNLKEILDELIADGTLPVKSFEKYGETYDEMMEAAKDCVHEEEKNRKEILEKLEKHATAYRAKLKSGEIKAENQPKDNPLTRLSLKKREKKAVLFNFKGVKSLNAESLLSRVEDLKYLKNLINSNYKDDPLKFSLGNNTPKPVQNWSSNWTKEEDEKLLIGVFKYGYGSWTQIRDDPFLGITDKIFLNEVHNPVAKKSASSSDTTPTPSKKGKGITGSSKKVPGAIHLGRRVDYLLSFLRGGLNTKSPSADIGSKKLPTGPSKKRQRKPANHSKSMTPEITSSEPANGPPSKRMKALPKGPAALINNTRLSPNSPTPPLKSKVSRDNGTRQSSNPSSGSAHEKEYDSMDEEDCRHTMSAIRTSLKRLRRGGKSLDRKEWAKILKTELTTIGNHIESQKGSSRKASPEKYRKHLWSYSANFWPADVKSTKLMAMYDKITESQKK

SMILES	Percent Effect [1] [%]	Percent Effect [2] [%]	Percent Effect [3] [%]	Percent Effect [4] [%]	Percent Effect (Trypanosoma cruzi) [%]	Percent Effect [5] [%]	Percent Effect [6] [%]	Percent Effect (Homo sapiens) [%]	Percent Effect [7] [%]	Percent Effect [8] [%]	Percent Effect [9] [%]
Cc1noc(C)c1CN(C)C(=O)c1ccc(NC2CC2)nc1	-1.87	15.8	-5.49	6.74	1.59	2.88	5.84	-7.41	9.36	18.5	-4.25
Cc1cccc(-c2noc(CN3CCCC(Cn4cncn4)C3)n2)c1 (stereo unspecified)	-6.12	20.2	-9.05	10.8	8.59	3.04	5.16	5.05	6.4	21.5	-4.86
Cc1ccccc1C(=O)N1CCC(n2nnc3cc(F)ccc32)CC1	-4.02	5.33	12	0.882	-3.35	1.17	5.02	7.34	4.25	11.5	-5
c1ccc(-c2ncc(CNC3CCc4ncnn4C3)cn2)cc1 (stereo unspecified)	-5	8.86	6.48	-1.35	-1.33	9.25	3.26	-3.68	7.29	10.1	-13.8
Cc1nn(C(C)C)c(C)c1NC(=O)c1ccccc1	-2.77	2.74	-0.803	6.74	4.17	-2.4	14.5	-0.0619	7.29	-3.7	-1.66
Cc1cc2n(n1)CC(CNCc1ccc(-n3cccn3)nc1)CN2 (stereo unspecified)	-1.63	5.26	-8.03	8.37	13.2	-0.766	7.69	1.93	11.3	21.9	-9.89
